# About 2,100 (0.66%) of roughly 320,000 compounds were called active. About 53% were inconclusive and are not listed. The call rests on the fitted dose curve; in most records, active means well fitted inhibition curve with a large enough effect in the signal ratio, with a control signal flat (not every such curve was filed as active); inconclusive means small, poorly fitted or top-dose-only effect, or effect the other way, or a change in a side signal; inactive means flat fitted curve, though single readings scatter; the % refers to the signal ratio. Shown is part of a subset that was picked to be rich in actives.
# Assay: qHTS Assay for Lipid Storage Modulators in Drosophila S3 Cells;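 on cell number change: cells counted by Cell Tracker Red CMTPX staining in the red channel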; on lipid storage change, negative = inhibition: on the % scale 0 is the no-effect control and ±100 the full control effect
# Settings: BODIPY lipid droplet fluorescence, 18-24 h, cells fed with added oleic acid; cell number change: measured here: cell count max response; series mostly up to 46.1 µM; lipid storage change, negative = inhibition: at the top concentration
# Procedure, shortened: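 Laser-scanning cytometry quantifies lipid droplet accumulation (500–530 nm total intensity; droplet/cell object ratio) in oleic acid-fed (400 uM added) Drosophila S3 cells treated with a concentration series. 20 uM Triacsin C defined 100% inhibition.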
# Potency means the concentration at half of the fitted maximal effect.
Structure (SMILES),"lipid storage change, negative = inhibition",Potency,cell number change,outcome
CCCCCCN1C2=NCCCN2c2ccccc21,0.312% (inactive),–,-6.55%,–
O=C1c2cc3ccccc3c(-c3ccccc3)c2C(=O)N1c1ccccn1,–,23.1 µM (active),-7.79%,–
C=CCN(c1ccc(C(=O)OC)cc1)S(=O)(=O)c1ccccc1,8.9% (inactive),–,–,–
O=C(N/N=C/c1ccc(-c2cccc(C(F)(F)F)c2)o1)c1cccc(F)c1,–,–,–,inactive
COCCn1c(=O)[nH]c2cc(C(=O)N3CCN(c4ccccc4F)CC3)ccc2c1=O,–,11.6 µM (active),-14.1%,–
CCOC(=O)CSc1nc(Cc2ccccc2)nc2ccccc12,0.223% (inactive),–,–,–
Cc1ccc(-n2c(C)cc(C(=O)COc3c(CO)cc(F)cc3CO)c2C)cc1C,–,8.2 µM (active),4.17%,–
Nc1nonc1C(=O)N/N=C/c1ccc(Br)o1,–,–,5.25%,inactive
COC(=O)c1c(NC(=O)CN2CCCC(C)C2)c2c(C)cccc2n1C (stereo unspecified),–,3.26 µM (active),-24.5%,–
Cc1ccc(S(=O)(=O)Nc2ccc3nc(N)sc3c2)cc1,16.5% (inactive),–,-27.3%,–
Cc1cc(C)c2c(=O)cc(C(F)(F)F)oc2n1,9.56% (inactive),–,15.1%,–
CC(=O)N(/N=C1\Sc2ccccc2C1=O)c1ccccc1,–,–,-6.02%,inactive
O=C(CN1C(=O)NC2(CCc3ccccc32)C1=O)c1ccc(Br)s1 (stereo unspecified),–,4.11 µM (active),10.8%,–
CN1C(CC(=O)c2ccccc2)CCCC1CC(O)c1ccccc1 (stereo unspecified),–,18.4 µM (active),-3.64%,–
COc1cccc(NC(=O)c2ccc(CN3CCc4ccccc4C3)cc2)c1,–,–,26.4%,inactive
C=C(C)CSc1nnc([C@@H]2CCCN2)o1,6.25% (inactive),–,9.92%,–
N#Cc1sc2nc(-c3cccs3)cc(-c3ccc(F)cc3)c2c1N,–,–,-15.9%,inactive
N=c1c(C(=O)NC2CCCC2)cc2c(=O)n3ccccc3nc2n1C1CCCC1,0.118% (inactive),–,-15.6%,–
Brc1ccccc1OCCNCc1ccccc1,7.29% (inactive),–,17.2%,–
O=C1OCC(CO)(CO)N=C1NNc1ccccc1Cl,–,–,–,inactive
COc1cccc(/C=N/NC(=O)c2nc(-c3ccccc3)cc(-c3ccccc3)n2)c1O,–,–,-7.98%,inactive
Cc1cc(NC(=O)COC(=O)c2ccccc2[N+](=O)[O-])no1,11.3% (inactive),–,-0.913%,–
O=C(CSC1=NCCS1)N1CCN(c2ccc(Cl)cc2)CC1,–,–,1.49%,inactive
O=c1c(Cl)c(N2CCNCC2)cnn1C12CC3CC(CC(C3)C1)C2,1.07% (inactive),–,5.13%,–

Structure (SMILES),"lipid storage change, negative = inhibition",Potency,cell number change,outcome
O=C(COc1ccc(Br)cc1)NCCCn1ccnc1,-17.2% (inactive),–,9.25%,–
CC(C#N)Sc1nnc(-c2ccccc2F)n1C1CC1 (stereo unspecified),–,–,7.26%,inactive
COc1ccc(OCCNC(=O)c2ccccc2OCC(=O)N2CCCCC2)cc1,-8.65% (inactive),–,-14.3%,–
COc1cc(NC2c3ccccc3C(=O)N2c2ccc(C)cn2)cc(OC)c1OC (stereo unspecified),1.47% (inactive),–,9.33%,–
COc1ccc(CNC(=O)C(C)n2nc(C)c3c(C)n(-c4ccccc4)nc3c2=O)c(OC)c1 (stereo unspecified),6.4% (inactive),–,1.47%,–
COC(=O)C1CCN(Cc2cc(=O)oc3cc(C)c(Cl)cc23)CC1,11.8% (inactive),–,14.6%,–
COc1cc(NC(=S)NCc2ccco2)cc(OC)c1OC,7.9% (inactive),–,-1.1%,–
CC(=O)Nc1cccc(-c2nn[nH]n2)c1,7.27% (inactive),–,9.02%,–
CC(NC(=O)NCCCC(=O)O)(C(F)(F)F)C(F)(F)F,–,29.1 µM (active),-5.28%,–
COc1ccc(-c2csc(NC(=O)CN3C(=O)NC4(CCCC4)C3=O)n2)c(OC)c1,–,6.51 µM (active),–,–
O=C1NC(=O)C(CC(=O)N(Cc2ccco2)C2(C(=O)NC3CCCC3)CCCCC2)N1 (stereo unspecified),–,–,–,inactive
Cc1ccc(-c2nc3ccccc3[nH]2)cn1,-2.7% (inactive),–,10.6%,–
O=c1[nH]c2ccccc2n2c(-c3ccncc3)nnc12,-8.9% (inactive),–,-11.8%,–
Cc1c(C)n(Cc2ccccc2)c2ncnc(NCCCO)c12,-4.82% (inactive),–,13.8%,–
COCCN(C(=O)CCl)C(C(=O)NC1CCCCC1)c1ccccc1C (stereo unspecified),–,23.1 µM (active),-11.6%,–
Cc1ccc(NC2SC(=O)N(CC(=O)O)C2=O)cc1 (stereo unspecified),–,23.1 µM (active),-7.73%,–
CCn1c2ccccc2c2cc(N=C3SC(CC(=O)Nc4ccccc4OC)C(=O)N3C)ccc21 (stereo unspecified),–,–,–,inactive
CN(C)S(=O)(=O)c1cccc(NC(=O)c2cncc(Br)c2)c1,8.64% (inactive),–,–,–
Cc1cccc(-n2cc(-c3ccccc3)c3c(N4CCOCC4)ncnc32)c1,8.58% (inactive),–,18.2%,–
O=C(CCN1c2ccccc2Sc2ccccc21)Oc1ccccc1,1.68% (inactive),–,-0.775%,–
Cc1cnc(C(=O)Nc2cccc(-c3nnc4n3CCCCC4)c2)cn1,3.04% (inactive),–,3.24%,–
CN1/C(=C\C=Nc2ccc3ccccc3c2)C(C)(C)c2ccccc21,-22.9% (inactive),–,6.9%,–
CCOC(=S)SCC(=O)Nc1nc(-c2ccccc2)cs1,–,23.1 µM (active),-22.6%,–

# Reference: PubChem BioAssay AID2685 (National Center for Advancing Translational Sciences (NCATS), 2010)
